Source: PubChem BioAssay (Tox21)
Results filed as inconclusive are left out. Activity calls are given as the source filed them. Unless noted, calls follow the shape of the dose curve; as a rule, active = well fitted curve in the direction sought with a large enough effect in the repeat runs; inconclusive = weak or mixed curves; inactive = no such curve, though single readings can be large; an effect the other way counts as inactive or inconclusive.

What was measured:
[1] = target: Progesterone receptor (Homo sapiens) (UniProt P06401); assay: qHTS assay to identify small molecule agonists of the progesterone receptor (PR) signaling pathway (AID 1346784; calls by dose curve; also: nearly all actives have a fitted effect of over 30% in size)
Sequence of Progesterone receptor (Homo sapiens) (P06401 whole entry, looked up): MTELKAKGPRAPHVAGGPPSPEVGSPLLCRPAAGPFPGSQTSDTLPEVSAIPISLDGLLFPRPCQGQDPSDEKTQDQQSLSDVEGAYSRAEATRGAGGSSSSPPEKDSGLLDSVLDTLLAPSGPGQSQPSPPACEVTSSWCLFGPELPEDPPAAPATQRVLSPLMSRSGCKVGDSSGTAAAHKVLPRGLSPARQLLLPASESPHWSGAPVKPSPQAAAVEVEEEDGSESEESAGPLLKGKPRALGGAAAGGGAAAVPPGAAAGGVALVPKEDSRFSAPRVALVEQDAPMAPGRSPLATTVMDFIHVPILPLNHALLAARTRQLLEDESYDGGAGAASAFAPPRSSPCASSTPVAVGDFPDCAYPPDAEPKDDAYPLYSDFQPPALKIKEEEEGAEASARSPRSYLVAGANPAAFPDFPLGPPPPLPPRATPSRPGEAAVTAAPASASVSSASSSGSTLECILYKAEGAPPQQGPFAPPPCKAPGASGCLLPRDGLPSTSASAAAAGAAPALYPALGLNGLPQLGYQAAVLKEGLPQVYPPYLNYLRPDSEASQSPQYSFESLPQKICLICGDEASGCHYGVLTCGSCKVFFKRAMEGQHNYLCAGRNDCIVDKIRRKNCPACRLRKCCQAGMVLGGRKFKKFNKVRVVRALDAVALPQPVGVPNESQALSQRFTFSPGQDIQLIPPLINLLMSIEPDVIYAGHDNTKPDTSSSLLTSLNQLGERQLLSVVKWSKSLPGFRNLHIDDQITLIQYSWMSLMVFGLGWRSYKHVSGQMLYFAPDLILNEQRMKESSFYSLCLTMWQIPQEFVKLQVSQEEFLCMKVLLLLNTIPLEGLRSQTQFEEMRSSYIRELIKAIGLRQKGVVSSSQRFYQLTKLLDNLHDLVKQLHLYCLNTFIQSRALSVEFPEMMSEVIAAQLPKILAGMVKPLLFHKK
Summary of the method: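 Reporter assay, GripTite PR-UAS-bla HEK 293T cells: 16 hr exposure to DMSO-dissolved compounds at 37C, 5% CO2, in steroid-depleted (2% charcoal-stripped FBS) medium; beta-lactamase measured by FRET fluorescence.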

[2] = target: Progesterone receptor (Homo sapiens) (UniProt P06401); assay: qHTS assay to identify small molecule antagonists of the progesterone receptor (PR) signaling pathway (AID 1346795; active = well fitted inhibition curve with a large enough effect in the signal ratio in the repeat runs, not every such curve was filed as active; the % refers to the signal ratio; also: potency is read from the fitted curve at half-maximal effect)
Summary of the method: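 Stimulus R5020 at 1 nM final; cells HEK293T PR-UAS-bla; medium with 2% charcoal-stripped FBS; compound exposure 16 hr at 37C, 5% CO2; detection by FRET beta-lactamase substrate, 2 hr, room temperature.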

[3] = qHTS assay to identify small molecule antagonists of the progesterone receptor (PR) signaling pathway - cell viability counter screen (AID 1346798); also: series mostly up to about 92 µM; nearly all actives have a fitted effect of over 50% in size
Summary of the method: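 In the same plates used for the beta-lactamase readout, cell viability of compound- and R5020-treated PR-UAS-bla HEK293T cells (16 hr, 37C) was assessed by CellTiter-Glo luminescence.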

[4] = qHTS assay to identify small molecule agonists of the progesterone receptor (PR) signaling pathway - cell viability counter screen (AID 1346799; calls by dose curve; also: nearly all actives have a fitted effect of over 45% in size; also: potency is read from the fitted curve at half-maximal effect)
Summary of the method: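 Multiplexed viability read: CellTiter-Glo luminescence, 30 min RT, following LiveBLAzer FRET measurement on PR-UAS-bla HEK293T cells exposed to compounds 16 hr.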

[5] = qHTS assay to identify small molecule antagonists of the TGF-beta/Smad signaling pathway - cell viability counter screen (AID 1346824); also: nearly all actives have a fitted effect of over 50% in size
Summary of the method: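 SBE-bla HEK 293T cells were plated overnight at 37 C, then given compounds in DMSO plus TGF-beta1 (added as 0.25 ng/mL solution) for 5 hr. After the bla read, CellTiter-Glo was added to the same wells and luminescence read after 30 min at room temperature.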

[6] = qHTS assay to identify small molecule agonists of the TGF-beta/Smad signaling pathway - cell viability counter screen (AID 1346829); also: top concentration of the series differs between compounds; nearly all actives have a fitted effect of over 45% in size
Summary of the method: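 After overnight seating at 37 C and 5% CO2, reporter cells got compounds for 5 hr and FRET substrate for 2 hr; cell viability then came from CellTiter-Glo luminescence.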

[7] = qHTS assay to identify small molecule agonists of the TGF-beta/Smad signaling pathway (AID 1346859; active = well fitted activation curve with a large enough effect in the signal ratio in the repeat runs, not every such curve was filed as active; the % refers to the signal ratio; also: series mostly up to about 77 µM)
Summary of the method: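 Screening used HEK 293T SBE-bla cells at 4,000/well. Test agents: 5 hr, 37 C. Detection: FRET substrate, 2 hr RT, then excitation 405 nm with emissions at 460 and 530 nm.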

[8] = target: Thyrotropin-releasing hormone receptor (Homo sapiens) (UniProt P34981); assay: qHTS assay to identify small molecule antagonists of the thyrotropin-releasing hormone receptor (TRHR) signaling pathway (AID 1346877; active = well fitted inhibition curve with a large enough effect in the repeat runs, not every such curve was filed as active; also: series mostly up to about 51 µM)
Sequence of Thyrotropin-releasing hormone receptor (Homo sapiens) (P34981 whole entry, looked up): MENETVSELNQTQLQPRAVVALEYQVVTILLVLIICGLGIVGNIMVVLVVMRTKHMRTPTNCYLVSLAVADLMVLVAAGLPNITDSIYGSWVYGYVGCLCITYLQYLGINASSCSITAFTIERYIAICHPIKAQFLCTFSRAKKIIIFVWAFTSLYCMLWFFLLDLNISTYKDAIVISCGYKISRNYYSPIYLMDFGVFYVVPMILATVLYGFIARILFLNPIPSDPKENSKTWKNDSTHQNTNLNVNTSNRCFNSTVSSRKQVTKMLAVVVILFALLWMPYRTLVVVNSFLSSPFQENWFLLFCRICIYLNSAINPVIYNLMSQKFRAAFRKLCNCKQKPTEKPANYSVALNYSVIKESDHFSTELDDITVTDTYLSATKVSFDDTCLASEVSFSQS
Summary of the method: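 TRHR-expressing HEK293 cells loaded with calcium dye for 2 h at 37 C; compounds pre-incubated 5 min at room temperature before TRH challenge at 1 nM final. Intracellular calcium fluorescence read kinetically for 3 min; 15 concentrations in triplicate.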

[9] = target: Thyrotropin-releasing hormone receptor (Homo sapiens) (UniProt P34981); assay: qHTS assay to identify small molecule agonists of the thyrotropin-releasing hormone receptor (TRHR) signaling pathway (AID 1346891; calls by dose curve; also: series mostly up to about 58 µM)
Summary of the method: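 Readout was intracellular calcium fluorescence in TRHR-Hek293 cells. Cells were incubated 18 h, dye-loaded 2 h at 37 °C, and treated with compound in agonist mode.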

[10] = Human pregnane X receptor (PXR) small molecule agonists, qHTS cell viability counter screen (AID 1346977); also: nearly all actives have a fitted effect of over 50% in size
Summary of the method: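 In each well, the PXR reporter HepG2 line was checked for viability: CellTiter-Fluor reagent added 23hr post-dosing, fluorescence read after 1hr incubation at 37C.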

[11] = Caspase-3/7 induction in CHO-K1 cells by small molecules, qHTS assay (AID 1346980); also: nearly all actives have a fitted effect of over 15% in size
Summary of the method: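 Wild-type cells were seeded at 1,500 per well and settled 5 hr at 37 C, 5% CO2, then exposed to DMSO-dissolved compounds for 17 hr. Caspase-Glo 3/7 reagent was added, and luminescence was read after 30min at room temperature.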

[12] = Caspase-3/7 induction in HepG2 cells by small molecules, qHTS cell viability counter screen (AID 1346981); also: nearly all actives have a fitted effect of over 30% in size; also: potency is read from the fitted curve at half-maximal effect
Summary of the method: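 Wild-type HepG2 cells, 2,000/well, settled 5 hr at 37 C, 5% CO2 before compound addition. Viability read by CellTiter-Fluor fluorescence, reagent added after 16 hr compound exposure, then 1 hr at 37C, in the same wells as the caspase read.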

[13] = target: Nuclear receptor subfamily 1 group I member 2 (Homo sapiens) (UniProt O75469); assay: Human pregnane X receptor (PXR) small molecule agonists, qHTS assay (AID 1346982); also: nearly all actives have a fitted effect of over 35% in size; also: potency is read from the fitted curve at half-maximal effect
Sequence of Nuclear receptor subfamily 1 group I member 2 (Homo sapiens) (O75469 whole entry, looked up): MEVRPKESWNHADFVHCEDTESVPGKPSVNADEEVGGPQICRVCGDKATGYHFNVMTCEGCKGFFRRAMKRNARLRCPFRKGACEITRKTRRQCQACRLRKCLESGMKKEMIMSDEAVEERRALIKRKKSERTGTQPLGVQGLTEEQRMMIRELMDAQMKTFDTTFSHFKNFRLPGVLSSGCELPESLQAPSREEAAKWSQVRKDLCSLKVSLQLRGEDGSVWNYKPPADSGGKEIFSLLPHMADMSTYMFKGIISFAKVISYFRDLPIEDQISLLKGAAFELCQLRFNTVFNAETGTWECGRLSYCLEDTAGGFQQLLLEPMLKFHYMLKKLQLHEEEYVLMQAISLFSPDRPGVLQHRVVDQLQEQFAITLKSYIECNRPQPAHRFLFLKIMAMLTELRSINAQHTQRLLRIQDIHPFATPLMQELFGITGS
Summary of the method: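 PXR-Luc HepG2 reporter cells (CYP3A4-driven luciferase) in 5% charcoal-stripped FBS medium, plated 5 h before compound addition, then treated 24 h at 37C. Luciferase read by ONE-Glo luminescence after 30 min at room temperature.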

[14] = target: Cytochrome P450 2D6 (Homo sapiens) (UniProt P10635); assay: Cytochrome P450 Family 2 Subfamily D Member 6 (CYP2D6) small molecule antagonists: luciferase reporter qHTS assay (AID 1671196); also: nearly all actives have a fitted effect of over 50% in size; also: potency is read from the fitted curve at half-maximal effect
Sequence of Cytochrome P450 2D6 (Homo sapiens) (P10635 whole entry, looked up): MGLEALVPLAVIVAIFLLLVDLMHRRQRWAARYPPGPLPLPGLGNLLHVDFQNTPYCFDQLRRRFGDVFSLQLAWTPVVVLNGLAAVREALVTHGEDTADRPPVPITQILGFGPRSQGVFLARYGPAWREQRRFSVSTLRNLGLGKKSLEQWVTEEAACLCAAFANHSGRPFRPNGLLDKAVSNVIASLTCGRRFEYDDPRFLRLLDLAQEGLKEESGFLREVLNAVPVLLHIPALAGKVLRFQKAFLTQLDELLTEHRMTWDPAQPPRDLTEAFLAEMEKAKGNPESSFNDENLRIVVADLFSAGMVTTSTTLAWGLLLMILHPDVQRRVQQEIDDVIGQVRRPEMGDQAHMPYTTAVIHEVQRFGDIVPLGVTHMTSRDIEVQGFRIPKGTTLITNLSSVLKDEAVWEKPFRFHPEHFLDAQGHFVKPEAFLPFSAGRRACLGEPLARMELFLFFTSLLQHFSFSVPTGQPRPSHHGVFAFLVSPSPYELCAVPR
Summary of the method: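 Cell-free P450-Glo system: CYP2D6 with proluciferin substrate was pre-incubated with compound for 10 min, then reacted with NADPH regeneration for 1 h at room temperature. Luciferin product was detected after 20 min, and data were reported as relative luminescence units.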

[15] = target: Cytochrome P450 2C19 (Homo sapiens) (UniProt P33261); assay: Cytochrome P450 Family 2 Subfamily C Member 19 (CYP2C19) small molecule antagonists: luciferase reporter qHTS assay (AID 1671197); also: nearly all actives have a fitted effect of over 65% in size; also: potency is read from the fitted curve at half-maximal effect
Sequence of Cytochrome P450 2C19 (Homo sapiens) (P33261 whole entry, looked up): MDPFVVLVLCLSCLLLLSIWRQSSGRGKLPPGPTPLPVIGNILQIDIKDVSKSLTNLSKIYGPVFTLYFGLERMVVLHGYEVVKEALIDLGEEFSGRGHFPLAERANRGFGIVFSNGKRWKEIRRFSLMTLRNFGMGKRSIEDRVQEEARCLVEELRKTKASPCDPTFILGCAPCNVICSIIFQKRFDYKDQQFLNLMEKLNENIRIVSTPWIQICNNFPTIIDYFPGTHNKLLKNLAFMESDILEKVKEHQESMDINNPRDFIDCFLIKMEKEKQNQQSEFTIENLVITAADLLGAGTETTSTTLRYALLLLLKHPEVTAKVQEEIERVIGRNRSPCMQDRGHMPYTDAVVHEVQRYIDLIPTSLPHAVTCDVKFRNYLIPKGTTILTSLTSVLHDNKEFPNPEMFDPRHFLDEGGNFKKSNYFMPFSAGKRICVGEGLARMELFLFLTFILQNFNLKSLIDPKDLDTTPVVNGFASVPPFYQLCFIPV
Summary of the method: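 Inhibition of CYP2C19 was scored from loss of luminescence in a P450-Glo proluciferin substrate assay, NADPH-started and run 1 h at 37C, with ketoconazole as positive control.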

[16] = Caspase-3/7 induction in HepG2 cells by small molecules, qHTS assay (AID 1346978); also: nearly all actives have a fitted effect of over 15% in size
Summary of the method: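 Wild-type HepG2 cells (2,000/well) were settled 5 h at 37 C, 5% CO2, then exposed to compounds in DMSO for 17 h. Caspase-3/7 activity was read by luminescence 30 min after adding Caspase-Glo 3/7 reagent at room temperature.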

[17] = Caspase-3/7 induction in CHO-K1 cells by small molecules, qHTS cell viability counter screen (AID 1346979); also: nearly all actives have a fitted effect of over 35% in size
Summary of the method: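 Following a 5hr settling period, CHO-K1 cells at 1,500 per well received DMSO-dissolved compounds. Cell viability was quantified 16hr later by CellTiter-Fluor fluorescence, measured after 1hr with reagent at 37C.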

[18] = target: Nuclear receptor subfamily 1 group I member 2 (Rattus norvegicus) (UniProt Q9R1A7); assay: Rat pregnane X receptor (rPXR) activation by small molecules, qHTS assay (AID 1346983); conditions: rPXR luciferase reporter cells, One-Glo luminescence, 24 h; max activation: stronger effect = higher value; also: nearly all actives have a fitted effect of over 20% in size
Sequence of Nuclear receptor subfamily 1 group I member 2 (Rattus norvegicus) (Q9R1A7 whole entry, looked up): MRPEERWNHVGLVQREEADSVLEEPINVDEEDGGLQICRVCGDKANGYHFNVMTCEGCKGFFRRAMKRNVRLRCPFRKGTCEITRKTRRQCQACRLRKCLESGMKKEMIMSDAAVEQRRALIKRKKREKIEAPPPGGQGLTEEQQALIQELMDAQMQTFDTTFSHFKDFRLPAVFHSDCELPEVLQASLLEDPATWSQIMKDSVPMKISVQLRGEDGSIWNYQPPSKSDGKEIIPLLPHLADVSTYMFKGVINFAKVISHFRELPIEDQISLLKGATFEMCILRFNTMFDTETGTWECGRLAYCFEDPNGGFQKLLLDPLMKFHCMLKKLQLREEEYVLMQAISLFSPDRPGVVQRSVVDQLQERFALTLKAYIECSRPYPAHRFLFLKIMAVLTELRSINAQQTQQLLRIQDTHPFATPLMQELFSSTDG
Summary of the method: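 Cell-based rPXR luciferase reporter assay, 2,000 cells per well, rested 5hr at 37 C before compound addition in DMSO, then 24 hr at 37 C. One-Glo reagent was added and luminescence read after 30 min at room temperature.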

[19] = target: Nuclear receptor subfamily 1 group I member 2 (Homo sapiens) (UniProt O75469); assay: CYP3A4 induction through human pregnane X receptor (PXR) by small molecules, qHTS assay (AID 1346984); also: nearly all actives have a fitted effect of over 40% in size
Summary of the method: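 DPX-2 HepG2 cells carrying a PXR response element and CYP3A4-promoter luciferase construct, treated with compounds 24 hr at 37C. Then P450-Glo CYP3A4 Luciferin-IPA substrate (3uM final) for 3 hr at 37C, One-Glo added, luminescence read.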

[20] = target: Nuclear receptor subfamily 1 group I member 2 (Homo sapiens) (UniProt O75469); assay: Human pregnane X receptor (PXR) activation by small molecules, qHTS assay (AID 1346985); also: nearly all actives have a fitted effect of over 40% in size
Summary of the method: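 DPX-2 cells (HepG2 co-transfected with a PXR response element and a CYP3A4-promoter luciferase construct) were seeded at 2,000 per well, rested 5 hr at 37C, then exposed to DMSO-dissolved compounds for 24 hr. Activation was read as luciferase luminescence.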
% is scaled to controls: 0 for no effect and ±100 for the full control effect.

O=C(c1ccco1)N1CCNCC1
inactive: Potency [1] | Potency [2] | Potency [3] | Potency [4] | outcome [5] | outcome [6] | outcome [7] | outcome [8] | outcome [9] | Potency [10] | Potency [11] | Potency [12] | Potency [13] | Potency [14] | Potency [15]

CCOC(C)OCC
active: Potency [15] 69 µM
inactive: Potency [1] | Potency [2] | Potency [3] | Potency [4] | outcome [5] | outcome [6] | outcome [7] | outcome [8] | outcome [9] | Potency [10] | Potency [16] | Potency [17] | Potency [11] | Potency [12] | Potency [13] | max activation [18] -4.85% | Potency [19] | Potency [20] | Potency [14]

CC(O)CN (stereo unspecified)
inactive: Potency [1] | Potency [2] | Potency [3] | Potency [4] | outcome [5] | outcome [6] | outcome [7] | outcome [8] | outcome [9] | Potency [10] | Potency [16] | Potency [17] | Potency [13] | Potency [14] | Potency [15]

Nc1ccc(-c2ccc(F)cc2)cc1
active: Potency [2] 6.11 µM | Potency [13] 30.6 µM | Potency [15] 8.94 µM
inactive: Potency [1] | Potency [3] | Potency [4] | outcome [5] | outcome [6] | outcome [7] | outcome [8] | outcome [9] | Potency [10] | Potency [16] | Potency [17] | Potency [11] | Potency [12]

CCCC1CCOC(C)S1 (stereo unspecified)
inactive: Potency [1] | Potency [2] | Potency [3] | Potency [4] | outcome [5] | outcome [6] | outcome [7] | outcome [8] | outcome [9] | Potency [16] | Potency [17] | Potency [11] | Potency [12] | Potency [13] | Potency [14] | Potency [15]

CCCCCCCCC(=O)OCC(C)OC(=O)CCCCCCCC (stereo unspecified)
active: Potency [15] 83.4 µM
inactive: Potency [1] | Potency [2] | Potency [3] | Potency [4] | outcome [5] | outcome [6] | outcome [7] | outcome [8] | outcome [9] | Potency [10] | Potency [16] | Potency [17] | Potency [11] | Potency [12] | Potency [13] | Potency [14]

CC(=O)c1cccnc1
inactive: Potency [1] | Potency [2] | Potency [3] | Potency [4] | outcome [5] | outcome [6] | outcome [7] | Potency [10] | Potency [17] | Potency [11] | Potency [12] | Potency [13] | Potency [14] | Potency [15]

O=C(OCCCCCOC(=O)c1ccccc1)c1ccccc1
active: Potency [15] 56.4 µM
inactive: Potency [1] | Potency [2] | Potency [3] | Potency [4] | outcome [5] | outcome [6] | outcome [8] | outcome [9] | Potency [10] | Potency [16] | Potency [17] | Potency [12] | Potency [13] | Potency [14]

CC1(C)[C@@H]2CC[C@]3(C2)[C@@H]1C(=O)CCC3(C)C
inactive: Potency [1] | Potency [2] | Potency [3] | outcome [5] | outcome [6] | outcome [7] | Potency [10] | Potency [17] | Potency [11] | Potency [12]
active: Potency [4] 27.3 µM | Potency [13] 9.69 µM | Potency [14] 31.7 µM | Potency [15] 39.9 µM

O=C(O)c1ccncc1
inactive: Potency [1] | Potency [2] | Potency [3] | Potency [4] | outcome [5] | outcome [6] | outcome [7] | outcome [8] | outcome [9] | Potency [16] | Potency [17] | Potency [12]

[O-][n+]1ccc(Cl)cc1
inactive: Potency [1] | Potency [2] | Potency [3] | Potency [4] | outcome [5] | outcome [6] | outcome [7] | Potency [10] | Potency [16] | Potency [17] | Potency [11] | Potency [12] | Potency [13]

CCCCCO
inactive: Potency [1] | Potency [2] | Potency [3] | Potency [4] | outcome [5] | outcome [6] | outcome [8] | outcome [9] | Potency [10] | Potency [16] | Potency [11] | Potency [13] | Potency [14] | Potency [15]

CNc1ccccc1
inactive: Potency [1] | Potency [2] | Potency [3] | Potency [4] | outcome [5] | outcome [6] | outcome [7] | Potency [10] | Potency [16] | Potency [17] | Potency [11] | Potency [12] | Potency [13] | Potency [14]
active: Potency [15] 31.7 µM

Cc1ccc(NC=O)c(C)c1
inactive: Potency [1] | Potency [2] | Potency [3] | Potency [4] | outcome [5] | outcome [6] | outcome [8] | outcome [9] | Potency [10] | Potency [16] | Potency [17] | Potency [12] | Potency [13] | Potency [15]

CC1(C)C(=O)NC(=O)N1CO
inactive: Potency [1] | Potency [2] | Potency [3] | Potency [4] | outcome [5] | outcome [6] | outcome [7] | Potency [10] | Potency [17] | Potency [11] | Potency [12] | Potency [13] | Potency [14] | Potency [15]

Clc1nc2ccccc2nc1Cl
inactive: Potency [1] | Potency [2] | Potency [3] | Potency [4] | outcome [5] | outcome [6] | outcome [7] | outcome [8] | outcome [9] | Potency [16] | Potency [11] | Potency [12] | Potency [15]
active: Potency [13] 61.8 µM | Potency [14] 64 µM

O=[N+]([O-])c1ccccc1CCO
inactive: Potency [1] | Potency [2] | Potency [3] | Potency [4] | outcome [5] | outcome [6] | outcome [8] | outcome [9] | Potency [16] | Potency [17] | Potency [11] | Potency [13] | Potency [15]

O=c1[nH]nc(-c2ccc([N+](=O)[O-])o2)o1
inactive: Potency [1] | Potency [2] | Potency [3] | Potency [4] | outcome [5] | outcome [6] | outcome [7] | outcome [8] | outcome [9] | Potency [16] | Potency [11]
active: Potency [12] 54.5 µM | Potency [13] 61.1 µM | Potency [15] 79.6 µM
